Test system: MST1R
Settings: concentration: 1 μM, replicates: in singlicate; n = 1
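Also: KINOMEscan kinase panel screen.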

Row | SMILES | %Inh
1 | COc1ccc(Nc2nccc(N3CCC(NC(=O)C(C)c4ccc(Cl)cc4)CC3)n2)cc1 (stereo not drawn) [GSK1379812] | 54%
2 | CCc1ccc(-c2ccc3c(c2)-c2n[nH]cc2S(=O)(=O)N3C)cc1 | 0%
3 | CC(=O)c1c(C)c2cnc(Nc3ccc(N4CCNCC4)cn3)nc2n(C2CCCC2)c1=O | 6%
4 | Cn1cncc1C(=O)NC1CCN(c2ccnc(Nc3ccc(F)cc3)n2)C1 (stereo not drawn) [GSK1379717] | 34%
5 | CNc1cc(-c2ccc3c(N)n[nH]c3c2)nc(N)n1 [GSK2224810] | 27%
6 | CN1c2ccc(-c3ccc(C(N)=O)cc3)cc2-c2[nH]ncc2S1(=O)=O | 0%
7 | COc1ccc(-c2coc3ccc(-c4nnc(C)o4)cc23)cc1 | 0%
8 | Cc1ccc(NC(=O)Nc2ccccc2F)cc1-c1ccc(C(=O)Nc2ccncc2)cc1 [GSK1398477] | 33%
9 | O=C(Nc1n[nH]c2nc(-c3ccco3)c(Br)cc12)C1CCN(Cc2ccccc2)C1.O=C(O)[C@H](O)[C@@H](O)C(=O)O (stereo not drawn) [SB-742034] | 7%
10 | FC(F)(F)c1ccccc1-c1cc(-c2c[nH]nc2-c2ccccn2)ccn1 [GW679396] | 13%
11 | COc1nccc(-c2c(-c3ccc(F)cc3)ncn2CCCN2CCOCC2)n1 [SB-282852] | 0%
12 | COc1cccc(CNC(=O)NC2CCN(c3ccnc(Nc4ccc(F)cc4)n3)C2)c1 (stereo not drawn) [GSK1379723] | 44%
13 | COC(=O)C(NC(=O)NC1CCN(c2ccnc(Nc3ccc(F)cc3)n2)C1)c1ccccc1 (stereo not drawn) [GSK1379712] | 35%
14 | CNCc1ccc2nc(NC(=O)c3ccc(C(C)(C)C)cc3)cn2c1 | 18%
15 | Cc1ccc(NC(=O)Nc2ccc(Cl)cc2)cc1-c1ccc(C(=O)Nc2ccncc2)cc1 [GSK1398472] | 20%
16 | Cn1cncc1-c1cc2c(Nc3ccc(OCc4ccccc4)cc3)ncnc2cn1 [GW281179] | 49%
17 | Fc1ccc(-c2nc3n(c2-c2ccncc2)CCS3)cc1 [GI98581] | 39%
18 | COc1ccc(CSc2nnc(-c3ccc4ncsc4c3)o2)cc1C(F)(F)F | 0%

Row | SMILES | %Inh
19 | Cc1ccc(NC(=O)Nc2ccccc2)cc1-c1ccc(C(=O)Nc2ccncc2)cc1 [GSK1398471] | 29%
20 | COc1ccc2cc(-c3nc(-c4ccccc4C(C)C)[nH]c3-c3ccncc3)ccc2c1 [SB-660566] | 42%
21 | O=C1NC(=O)C(c2ccc(Cl)cc2)=C1Nc1cccc(Cl)c1 [SB-317651] | 9%
22 | CC(C)c1cc(-c2ccc3c(N)n[nH]c3c2)nc(N)n1 [GSK2250882] | 3%
23 | Cc1c(Cn2c3ccccc3n3c(=O)cc(N4CCOCC4)nc23)cccc1C(F)(F)F [GSK2306394] | 0%
24 | COC(=O)C(Cc1ccccc1)NC(=O)NC1CCN(c2ccnc(Nc3ccc(F)cc3)n2)C1 (stereo not drawn) [GSK1379714] | 39%
25 | CS(=O)(=O)Cc1ccc(Nc2nccc(-c3c(-c4cccc(NC(=O)C5CCCCC5)c4)nn4ncccc34)n2)cc1 [GSK350559] | 11%
26 | Nc1nccc(-c2c(-c3ccc(F)cc3)ncn2C2CCN(Cc3ccccc3)CC2)n1 [SB-219980] | 0%
27 | CC(C)c1ccc(O)cc1Nc1ccnc2ccc(C(F)(F)F)cc12 [GW482059] | 0%
28 | CNc1nc(-c2ccc3c(N)n[nH]c3c2)cc(N2C[C@@H](C(=O)NC3CCCCC3)OC[C@H]2C)n1 [GSK2375584] | 30%
29 | CCn1c(-c2ccccc2)nc2cnccc21 [SB-733416] | 11%
30 | CCCCc1nn2ncccc2c1-c1ccnc(NC2CC2)n1 [GW684374] | 38%
31 | Nc1cccc(-c2ccc3c(N)n[nH]c3c2)n1 [GSK2192730] | 33%
32 | CS(=O)(=O)CCNCc1nc(-c2ccc3ncnc(Nc4ccc(OCc5ccccc5)c(Cl)c4)c3c2)cs1.Cl [GW582764] | 14%
33 | COc1cccc(NC(=O)Nc2ccc(C)c(-c3ccc(C(=O)Nc4ccncc4)cc3)c2)c1 [GSK1398474] | 57%
34 | CC[C@@H]1CO[C@H](C(=O)Nc2ccccc2)CN1c1cc(-c2ccc3c(N)n[nH]c3c2)nc(NC)n1 [GSK2376236] | 26%
35 | COc1ccc(CSc2nnc(-c3ccc4nccn4c3)o2)cc1C(F)(F)F | 0%
36 | Nc1ncnc2occ(-c3ccc4c(c3)CCN4C(=O)Cc3cc(F)ccc3F)c12 [GSK2645446] | 11%

Test system: T1, MST1
T1 construct: gene STK4
Settings: concentration: 1 μM, replicates: in singlicate; n = 1

Row | SMILES | %Inh
37 | COc1ccc(Nc2nccc(N3CCC(NC(=O)C(C)c4ccc(Cl)cc4)CC3)n2)cc1 (stereo not drawn) [GSK1379812] | 44%
38 | CCc1ccc(-c2ccc3c(c2)-c2n[nH]cc2S(=O)(=O)N3C)cc1 | 8%
39 | CC(=O)c1c(C)c2cnc(Nc3ccc(N4CCNCC4)cn3)nc2n(C2CCCC2)c1=O | 0%
40 | Cn1cncc1C(=O)NC1CCN(c2ccnc(Nc3ccc(F)cc3)n2)C1 (stereo not drawn) [GSK1379717] | 0%
41 | CNc1cc(-c2ccc3c(N)n[nH]c3c2)nc(N)n1 [GSK2224810] | 0%
42 | CN1c2ccc(-c3ccc(C(N)=O)cc3)cc2-c2[nH]ncc2S1(=O)=O | 0%
43 | COc1ccc(-c2coc3ccc(-c4nnc(C)o4)cc23)cc1 | 0%
44 | Cc1ccc(NC(=O)Nc2ccccc2F)cc1-c1ccc(C(=O)Nc2ccncc2)cc1 [GSK1398477] | 22%
45 | O=C(Nc1n[nH]c2nc(-c3ccco3)c(Br)cc12)C1CCN(Cc2ccccc2)C1.O=C(O)[C@H](O)[C@@H](O)C(=O)O (stereo not drawn) [SB-742034] | 0%
46 | FC(F)(F)c1ccccc1-c1cc(-c2c[nH]nc2-c2ccccn2)ccn1 [GW679396] | 4%
47 | COc1nccc(-c2c(-c3ccc(F)cc3)ncn2CCCN2CCOCC2)n1 [SB-282852] | 0%
48 | COc1cccc(CNC(=O)NC2CCN(c3ccnc(Nc4ccc(F)cc4)n3)C2)c1 (stereo not drawn) [GSK1379723] | 11%
49 | COC(=O)C(NC(=O)NC1CCN(c2ccnc(Nc3ccc(F)cc3)n2)C1)c1ccccc1 (stereo not drawn) [GSK1379712] | 0%
50 | CNCc1ccc2nc(NC(=O)c3ccc(C(C)(C)C)cc3)cn2c1 | 16%
51 | Cc1ccc(NC(=O)Nc2ccc(Cl)cc2)cc1-c1ccc(C(=O)Nc2ccncc2)cc1 [GSK1398472] | 8%
52 | Cn1cncc1-c1cc2c(Nc3ccc(OCc4ccccc4)cc3)ncnc2cn1 [GW281179] | 0%
53 | Fc1ccc(-c2nc3n(c2-c2ccncc2)CCS3)cc1 [GI98581] | 29%
54 | COc1ccc(CSc2nnc(-c3ccc4ncsc4c3)o2)cc1C(F)(F)F | 0%

Row | SMILES | %Inh
55 | Cc1ccc(NC(=O)Nc2ccccc2)cc1-c1ccc(C(=O)Nc2ccncc2)cc1 [GSK1398471] | 0%
56 | COc1ccc2cc(-c3nc(-c4ccccc4C(C)C)[nH]c3-c3ccncc3)ccc2c1 [SB-660566] | 7%
57 | O=C1NC(=O)C(c2ccc(Cl)cc2)=C1Nc1cccc(Cl)c1 [SB-317651] | 6%
58 | CC(C)c1cc(-c2ccc3c(N)n[nH]c3c2)nc(N)n1 [GSK2250882] | 0%
59 | Cc1c(Cn2c3ccccc3n3c(=O)cc(N4CCOCC4)nc23)cccc1C(F)(F)F [GSK2306394] | 15%
60 | COC(=O)C(Cc1ccccc1)NC(=O)NC1CCN(c2ccnc(Nc3ccc(F)cc3)n2)C1 (stereo not drawn) [GSK1379714] | 5%
61 | CS(=O)(=O)Cc1ccc(Nc2nccc(-c3c(-c4cccc(NC(=O)C5CCCCC5)c4)nn4ncccc34)n2)cc1 [GSK350559] | 11%
62 | Nc1nccc(-c2c(-c3ccc(F)cc3)ncn2C2CCN(Cc3ccccc3)CC2)n1 [SB-219980] | 17%
63 | CC(C)c1ccc(O)cc1Nc1ccnc2ccc(C(F)(F)F)cc12 [GW482059] | 0%
64 | CNc1nc(-c2ccc3c(N)n[nH]c3c2)cc(N2C[C@@H](C(=O)NC3CCCCC3)OC[C@H]2C)n1 [GSK2375584] | 0%
65 | CCn1c(-c2ccccc2)nc2cnccc21 [SB-733416] | 27%
66 | CCCCc1nn2ncccc2c1-c1ccnc(NC2CC2)n1 [GW684374] | 0%
67 | Nc1cccc(-c2ccc3c(N)n[nH]c3c2)n1 [GSK2192730] | 0%
68 | CS(=O)(=O)CCNCc1nc(-c2ccc3ncnc(Nc4ccc(OCc5ccccc5)c(Cl)c4)c3c2)cs1.Cl [GW582764] | 0%
69 | COc1cccc(NC(=O)Nc2ccc(C)c(-c3ccc(C(=O)Nc4ccncc4)cc3)c2)c1 [GSK1398474] | 18%
70 | CC[C@@H]1CO[C@H](C(=O)Nc2ccccc2)CN1c1cc(-c2ccc3c(N)n[nH]c3c2)nc(NC)n1 [GSK2376236] | 0%
71 | COc1ccc(CSc2nnc(-c3ccc4nccn4c3)o2)cc1C(F)(F)F | 0%
72 | Nc1ncnc2occ(-c3ccc4c(c3)CCN4C(=O)Cc3cc(F)ccc3F)c12 [GSK2645446] | 21%

Source: article PMC5540273 (PLoS ONE, 2017)
